Results: PubChem BioAssay AID488841 (Sanford-Burnham Center for Chemical Genomics, 2010)
Screen size: about 1,400 compounds; about 380 (27%) were called active. This is one part of the list. Values without a mark were called inactive.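 The calls were made as follows: active = mean inhibition above 50% across duplicate retests at 10 µM; inactive = the rest.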

Assay: inhibition of NALP1/ASC/caspase-1 reporter signal in yeast, confirmation, NALP1 inhibitor project, S. cerevisiae, luminescence, single concentration (AID 488841);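 also: plate controls were DMSO in galactose medium for no effect and cells in plain SD medium for full effect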
Settings: S. cerevisiae NALP1/ASC/Caspase-1 reporter, beta-gal luminescence; at 10 µM; stronger effect = higher value

SMILES	inhibition
CSCc1ccc(C(=O)Nc2cc(C)cc(C)c2)cc1	76% (active)
O=S(=O)(N1CCCCC1)N1CCN(c2ccc(F)cc2)CC1	29.6%
CCCOc1ccccc1NC(=O)/C=C/C(N)=O	71.2% (active)
CC(C)c1ccc(NCCC(=O)c2cccs2)cc1	44.8%
CC1CCCN(CCCOc2ccc(Cl)cc2Br)C1 (stereo not drawn)	56.8% (active)
COc1ccc(OC)c(S(=O)(=O)Nc2ccc(O)c3ccccc23)c1	32.9%
CC1CCN(c2ccccc2NC(=O)c2ccc(N3CCOCC3)c([N+](=O)[O-])c2)CC1	1.35%
COC(=O)c1c(N)c(C#N)c2n1CCCCC2	21%
CCn1c(C)[n+](CC(O)COCC2CC=CCC2)c2ccccc21 (stereo not drawn)	40%
CNc1nc(SCc2ccc(C)cc2)nc2c1CCCC2	98.8% (active)
Cc1ccc(S(=O)(=O)N[C@@H](Cc2ccccc2)C(=O)CCl)cc1	-1.6%
CCCCC(CC(O)COCCC)c1n[nH]c(=S)n1-c1ccccc1 (stereo not drawn)	44.8%
CC1=CC(=O)C=C(C)C1=NOS(=O)(=O)c1ccccc1	53.9% (active)
COc1ccc(Nc2cc(C)c3ccc(O)cc3n2)cc1	89.7% (active)
Cc1nc2c(=O)n(C)c(=O)n(C)c2nc1Cl	36.3%
Cc1cc(Br)ccc1OCCn1ccnc1	43%
O=C(CN1C(=O)C2C3C=CC(C3)C2C1=O)NCCc1ccccc1 (stereo not drawn)	24.9%
Cc1cc(C)cc(C(=O)OCC(=O)NCCNC(=O)COC(=O)c2cc(C)cc(C)c2)c1	31.4%
COC(=O)c1ccccc1NC(=O)CN1CCC(n2nnc3cc(F)ccc32)CC1	24.9%
CCCCCCC(=O)N(O)C1CC(=O)N(Cc2ccccc2)C1=O (stereo not drawn)	15.2%
CC(/C=N/NC(=O)c1c(Br)cnn1C)=C\c1ccccc1	54.4% (active)
Cc1cc(/C=C2/SC(=S)N(c3ccc([N+](=O)[O-])cc3)C2=O)c(C)n1-c1cccnc1	34.9%
Cc1cccc(/C(N)=N/OC(=O)c2ccc(Cl)cc2Cl)c1	21.6%
COC(=O)/C=C\C(=O)Nc1cccc([N+](=O)[O-])c1	51.5% (active)
Oc1c(Br)cc(Br)cc1C=Nc1ccc2c(c1)OCO2	48.6%
O=C1C(Cl)=C(N2CCN(c3ccccc3[N+](=O)[O-])CC2)C(=O)c2ccccc21	47.2%

SMILES	inhibition
C=CCNC(=S)N/N=C(\C)c1ccccn1	57.5% (active)
CN(C)CCCN(C(=O)CCOc1ccccc1)c1nc2c(F)cccc2s1	64.8% (active)
O=C(/C=C\Nc1cccc(F)c1)c1cccs1	31.6%
CCN(C(=O)[C@@H]1CCCN1C(=O)c1cccs1)c1nc2cc(Cl)ccc2s1	46.8%
Cc1cc(Nc2ccccc2)nc2cc(O)ccc12	84.7% (active)
Cc1ccsc1/C=N/NC(=O)c1ccco1	38.9%
CC(=O)Nc1ccc(C(=O)CSc2nnc(Cc3ccccc3)o2)cc1	11.8%
CCOC(=O)n1c(=O)n(Cc2ccccc2)c2ccccc21	25.8%
O=[N+]([O-])c1ccc(N2CCN(C(=S)Nc3ccccc3)CC2)cc1	32%
O=c1oc2ccccc2nc1/C=C(O)/C=C/c1ccc(F)cc1	33.8%
COc1ccc2[nH]c3c(C)c4ccncc4c(C)c3c2c1	94.5% (active)
CCOc1ccc2nc(SC3CC(=O)N(c4cccc(OC)c4)C3=O)sc2c1 (stereo not drawn)	32.1%
CC(/C=N/NC(=O)CSc1ccccn1)=C\c1ccc(C(C)C)cc1	26.2%
CCOCCCNCc1ccc(OCc2ccccc2Cl)cc1	49.2%
C/C(=N/NC(=O)c1nnn(-c2nonc2N)c1COc1ccccc1)c1ccc(O)cc1	22.6%
O=C1N/C(=N\N=C\c2cccnc2)SC1Cc1ccc(SC(F)F)cc1 (stereo not drawn)	24.2%
CCN(CC)S(=O)(=O)c1ccc2oc(C(=O)NC3CCCc4ccccc43)c(C)c2c1 (stereo not drawn)	4.35%
COC(=O)CSC1=C(C#N)C(=O)NC(c2ccccc2)S1 (stereo not drawn)	28.1%
COc1cc(NC(C)CCCN)c2ncccc2c1Oc1ccccc1 (stereo not drawn)	25.8%
CC(C)Oc1ccc(Cc2cnc(N)nc2N)cc1	9.95%
CCOc1ccc(C2N(c3ccc(F)cc3)C(=O)C3CCCN32)cc1 (stereo not drawn)	16.4%
O=C(c1cc(-c2ccc(O)cc2)on1)N1CCc2ccccc2C1	56.5% (active)
Cc1ccc(C(=O)Oc2ccc3c(c2)ncn3C)cc1	47.5%
COc1cc(Br)cc(C=Nc2cccc(C(F)(F)F)c2)c1O	11.4%
CCOC(=O)C(C(=O)OCC)C(C(=O)OCC)N1CCOCC1 (stereo not drawn)	64.8% (active)
Cc1ccc(-c2csc3ncnc(Oc4cccc5ccc(C)nc45)c23)cc1	19.6%

SMILES	inhibition
COc1cc(N2C(=O)CSC2=S)cc(OC)c1OC	78.7% (active)
CCCCn1cnc2c1c(=O)[nH]c(=O)n2CCCC	21.8%
COC(=O)c1cc(=O)n(-c2ccc(F)cc2)c(=Nc2ccc(F)cc2)s1	33.2%
NCCS	55.1% (active)
CCC1(CC)Cc2ccccc2C(Nc2c(C)n(C)n(-c3ccccc3)c2=O)=N1	21.4%
CCOC(=O)C1CCCCN1Cc1ccc(F)c(Br)c1 (stereo not drawn)	31.7%
CCC(Cc1ccccc1)NC(=O)C1CCN(S(=O)(=O)c2c(C)noc2C)CC1 (stereo not drawn)	26.1%
S=C(NCCCc1ccccc1)Nc1ccc(Cl)cc1	86.3% (active)
COc1ccc(-c2cn3cccnc3n2)cc1Br	78.5% (active)
FC(F)Oc1ccc(/C=N/c2c(-c3ccc(OC(F)F)cc3)nc3n2CCS3)cc1	31.2%
Cc1cc(=O)n2ccccc2c1C#N	9.65%
Oc1ccc2ccccc2c1CN1CCN(c2ccccc2)CC1	33.5%
Nc1c(Cl)ncnc1N/N=C/c1ccccn1	71.3% (active)
C=CCn1c(=O)c2ccc(C(=O)NCc3ccccc3)cc2n(Cc2ccccc2Cl)c1=O	27%
Cc1ccc(CN2CCN(/N=C/c3cccs3)CC2)cc1	34.5%
CCN(CC)S(=O)(=O)c1cccc(C(=O)N[C@H](C(=O)O)C(C)C)c1	33.2%
CCN(CC1COc2ccccc2O1)S(=O)(=O)c1ccc(C)cc1 (stereo not drawn)	39.2%
COc1cc2nc(Cl)nc(N3CCN(C)CC3)c2cc1OC	39.5%
CC/C(=N\NC(=O)c1ccccc1Cl)c1ccc(Br)s1	38.6%
Cn1nc(NC(=O)C(C)(C)C)c2c(F)cccc21	8.45%
O=C(N1CCN(c2ccccn2)CC1)C(Cl)(Cl)Cl	60.1% (active)
COc1cc(Cc2cnc(N)nc2N)cc(OC)c1OC	24.9%
Cc1ccc(Cl)cc1N1CCN(S(C)(=O)=O)CC1	39.6%
COc1ccc(/C=C2/CCc3ccccc3C2=O)cc1OC	59.9% (active)
CC(C)CN=C(NS(=O)(=O)c1ccccc1)C(Cl)(Cl)Cl	43.6%
O=C1/C(=C/c2ccccc2)CCCc2ccccc21	57.9% (active)

SMILES	inhibition
CCCc1nn(C)c(C(=O)Nc2cccc(C)c2)c1Cl	42.2%
CCN1CCN(C(=S)Nc2ccc(Cl)c(Cl)c2)CC1	37%
CSc1ccc2c(c1)N(CCC1CCCCN1C)c1ccccc1S2 (stereo not drawn)	71.1% (active)
c1ccc(-c2c[nH]c3[n+]2CCCCC3)cc1	26.2%
CCc1ccc(S(=O)(=O)/N=C2/C=C(Sc3ncn[nH]3)C(=O)c3ccccc32)cc1	86.3% (active)
COc1ccc(C2NCCc3c2[nH]c2ccccc32)cc1CSc1nc2ccccc2s1 (stereo not drawn)	45.4%
Cc1ccc(Sc2nnc(Cc3ccccc3)c3ccccc23)cc1	38.2%
Cc1nc(-c2ccccc2)cn2c1nc1ccccc12	49%
COc1ccc(Cc2nnc(SC)[nH]c2=O)cc1	22.6%
CCCCNC(=O)C(=O)N/N=C/c1cccc(Br)c1	45.6%
Cc1cc2ncn(/N=C/c3ccc([N+](=O)[O-])s3)c2cc1C	65.3% (active)
CN(C)S(=O)(=O)c1ccc(N2CCCC2)c(C(=O)Nc2nc3ccccc3s2)c1	36.7%
Brc1ccc2c(c1)OCCOCCOc1cc(Br)ccc1OCCOCCOCCO2	59.6% (active)
CCN(CC)S(=O)(=O)c1ccc(NS(=O)(=O)c2cccs2)cc1	16.4%
COc1ccc2c(c1)C1=NN(/C(C)=C/C(C)=O)C(c3cccc(F)c3)C1CC2 (stereo not drawn)	42.1%
C=CCSc1nsc(NC(=O)Nc2ccc(F)cc2)n1	97.7% (active)
COC(=O)c1ccc(Cn2cnc3c(cnn3-c3ccc(Cl)cc3)c2=O)o1	34.6%
N#Cc1ccc(-c2ccc(Cl)cc2)nc1SCC(=O)c1cccc(Cl)c1	26.4%
CN(C)CCCN(C(=O)CCS(=O)(=O)c1ccccc1)c1nc2cc3c(cc2s1)OCO3	61.2% (active)
OCCn1c(-c2ccc(F)cc2)csc1=Nc1ccccc1	27.4%
Cc1ccccc1OCC(=O)Nc1cccc(N(C)S(C)(=O)=O)c1	18.4%
CC1CCCN(CCOCCSc2ccccc2)C1 (stereo not drawn)	39.5%
COc1ccc(N(CCC#N)S(=O)(=O)c2ccc(Cl)cc2)cc1	26.2%
Cc1cccc(NC(=O)c2ccc(C3SCC(=O)N3CCc3ccccc3)cc2)c1C (stereo not drawn)	48.8%
O=[N+]([O-])c1ccc(NC(=S)NCCc2ccc(F)cc2)cc1	85.5% (active)
